One may read the inhibition as the change of the read-out against control, counted positive when it falls. Usually remaining activity stands for the signal under treatment as a percentage of the control signal.

Structures are written as SMILES. Several values for one entry are separate records, joined by “and”; a condition that tells them apart may be missing. Equal entries are not always repeated. Activity calls are given as the source filed them. Unless noted, the rule behind the calls is not given here.

From PubChem BioAssay come the findings set out here.

Experiment [1] in a line: compounds altering circadian rhythm period length – cell-based, LOPAC library, luminescence reporter (AID 2774).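 Note: values are relative to mean of DMSO wells on each plate.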 The conditions noted are these: circadian reporter cells, at 7 µM, actives lie on both sides.
In experiment [2] the test system is Hepatitis C virus NS3 helicase. The experiment is described as follows: blockers of NS3h binding to ssDNA – biochemical, fluorescence polarization, LOPAC1280 library, primary screen (AID 687035; in the data active = inhibition above about 37%). The conditions noted are these: Purified HCV NS3 helicase, Cy5-dT15 ssDNA binding fluorescence polarization; stronger effect = higher value; concentration not given here. For orientation: Polarisation of emitted light reports the rotation of a fluorescent probe.

Experiment [3] in a line: compounds altering Cy5-DNA-NS3h complex signal – biochemical, LOPAC1280, artefact control for HCV NS3 helicase inhibitor project (AID 687037). The conditions noted are these: Cy5-DNA-NS3h complex fluorescence interference counterscreen. Background: Counterscreens check selectivity or assay interference.
Experiment [4] deals with Aerobactin synthetase IucA (Klebsiella pneumoniae, hypervirulent). The experiment is described as follows: biochemical IucA inhibition screen of LOPAC library by absorbance (AID 1346212).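 Note: 100% = no compound wells and 0% = no enzyme wells.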 The conditions noted are these: IucA enzyme assay, absorbance (OD) readout; stronger effect = lower value;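 tested at 8 µM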.
The nature of experiment [5]: viability loss with induced miR-34 in A549 – imaging, A549 dox-inducible miR-34, nuclei and caspase counts, primary screen (AID 1347080;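 active = compounds whose cell count with miR-34 switched on is under 0.7 times the count with it off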). The conditions noted are these: A549 miR-34 inducible, Hoechst nuclei count, 48 h.
A short description of experiment [6]: blockers of cellular phospholipid synthesis – cell-based, LOPAC library, screen 4, primary screen (AID 1347384). As to conditions: animal cells, phospholipid biosynthesis inhibition screen; at 10 µM.
A short description of experiment [7]: galactose survival enhancers in mitochondrial complex I cybrids – cell-based, galactose medium, ATP luminescence, primary screen (AID 1645843;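 active = z-score of at least 1.8 in each of two replicates, scored against plate mean and spread of sample wells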;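 note: positive z means more ATP and so rescue of galactose-driven cybrid death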). The conditions noted are these: complex I mutant cybrid cells, 72 h, stronger effect = higher value.
The mark [8] stands for this setting: measured here: relative caspase fold change +Dox/-Dox.
Where [9] appears, read: measured here: total cells with miR-34 induction, stronger effect = lower value.
[10] abbreviates: measured here: total cells without miR-34 induction.

`OCc1cnc[nH]1`: the period change in experiment [1] was 0.065 h (inactive). In addition, the inhibition in experiment [2] was 0% (inactive). In addition, the fluorescence ratio (interference) in experiment [3] was 1 (inactive). Besides, the remaining activity in experiment [4] is 102% (inactive). Moreover, the fold change in experiment [5] (stronger effect = lower value) was 0.96 (inactive); in experiment [5] (setting [8]), 1.56. Besides, the cell count is 10400 in experiment [5] (setting [9]) and 10800 in experiment [5] (setting [10]). In addition, in experiment [6], the outcome was inactive. Also, the z-score in experiment [7] is 0.255 (inactive).

Regarding `CCCN(CCC)[C@@H]1CCc2cccc(O)c2C1`, in experiment [1], the period change was -0.075 h (inactive). In addition, the inhibition in experiment [2] is -5% (inactive). In addition, the fluorescence ratio (interference) in experiment [3] was 1 (inactive). Moreover, in experiment [4], the remaining activity was 102% (inactive). The fold change in experiment [5] (stronger effect = lower value) was 1.11 (inactive); in experiment [5] (setting [8]) it was 1.06. Moreover, the cell count in experiment [5] (setting [9]) amounted to 10200; in experiment [5] (setting [10]), 9240. Further, the compound was classed as inactive in experiment [6]. For the same compound, the z-score in experiment [7] is -0.38 (inactive).

Consider `NCC(CP(=O)(O)O)c1ccc(Cl)cc1` (stereo not given), for which, in experiment [1], the period change is 0.02 h (inactive). Also, in experiment [2], the inhibition was -1% (inactive). Further, the fluorescence ratio (interference) in experiment [3] is 1 (inactive). Moreover, in experiment [4], the remaining activity was 107% (inactive). In addition, the fold change in experiment [5] (stronger effect = lower value) was 1 (inactive); in experiment [5] (setting [8]), 1.21. Moreover, the cell count in experiment [5] (setting [9]) stood at 9470; in experiment [5] (setting [10]), 9430. Moreover, in experiment [6], the compound was called inactive. In addition, the z-score in experiment [7] is 0.615 (inactive).

On to `CCCN(CCC)[C@H]1CCc2c(F)ccc(O)c2C1`, for which the period change in experiment [1] is -0.075 h (inactive). Also, the inhibition in experiment [2] was -4% (inactive). For the same compound, the fluorescence ratio (interference) in experiment [3] was 1 (inactive). Moreover, the remaining activity in experiment [4] is 115% (inactive). Also, the fold change in experiment [5] (stronger effect = lower value) is 1.05 (inactive); in experiment [5] (setting [8]), 1.11. The cell count in experiment [5] (setting [9]) came out at 10100; in experiment [5] (setting [10]) it was 9610. In experiment [6], the compound was classed as inactive. Also, in experiment [7], the z-score was -0.33 (inactive).

On to `CNCCc1ccc(O)c(O)c1`, for which the period change in experiment [1] was 0 h (inactive). Also, the inhibition in experiment [2] was -2% (inactive). Further, in experiment [3], the fluorescence ratio (interference) is 1 (inactive). The remaining activity in experiment [4] was 115% (inactive). Moreover, the fold change in experiment [5] (stronger effect = lower value) is 1.01 (inactive); in experiment [5] (setting [8]) it was 1.35. Further, the cell count in experiment [5] (setting [9]) stood at 9960; in experiment [5] (setting [10]), 9850. Besides, the compound was classed as inactive in experiment [6]. For the same compound, the z-score in experiment [7] was -0.945 (inactive).

Turning to `O=C1C=CC(=O)C=C1`, the period change in experiment [1] is -0.065 h (inactive). Moreover, in experiment [2], the inhibition is 0% (inactive). The fluorescence ratio (interference) in experiment [3] is 1 (inactive). The remaining activity in experiment [4] was 109% (inactive). Further, the fold change was 1.02 (inactive) in experiment [5] (stronger effect = lower value) and 1.65 in experiment [5] (setting [8]). Also, the cell count in experiment [5] (setting [9]) came out at 9760; in experiment [5] (setting [10]), 9540. Moreover, in experiment [6], the compound was called inactive. The z-score in experiment [7] is 0.205 (inactive).

On to `COc1ccc2c(c1O)-c1cccc3c1[C@@H](C2)N(C)CC3`, for which, in experiment [1], the period change was -0.1 h (inactive). Further, the inhibition in experiment [2] was -4% (inactive). Moreover, the fluorescence ratio (interference) in experiment [3] was 1 (inactive). Also, the remaining activity in experiment [4] was 102% (inactive). In addition, the values for the fold change in experiment [5] (stronger effect = lower value) and in experiment [5] (setting [8]) were 0.958 (inactive) and 1.07, respectively. The cell count in experiment [5] (setting [9]) was determined as 7690; in experiment [5] (setting [10]), 8030. Moreover, the compound was called inactive in experiment [6]. The z-score in experiment [7] is -0.76 (inactive).

Consider `O=C(O)[C@@H]1CCN1`, for which the period change in experiment [1] was 0.09 h (inactive). Further, the inhibition in experiment [2] is -5% (inactive). For the same compound, in experiment [3], the fluorescence ratio (interference) was 0.9 (inactive). The remaining activity in experiment [4] was 122% (inactive). The fold change was 1.03 (inactive) in experiment [5] (stronger effect = lower value) and 1.27 in experiment [5] (setting [8]). In addition, the cell count in experiment [5] (setting [9]) amounted to 10700; in experiment [5] (setting [10]), 10400. In experiment [6], the compound was called inactive. For the same compound, the z-score in experiment [7] was 0.2 (inactive).

Regarding `Ic1ccccc1CNC1C2CCN(CC2)C1C(c1ccccc1)c1ccccc1` (stereo not given), in experiment [1], the period change is 0.145 h (inactive). In addition, in experiment [2], the inhibition was -8% (inactive). Further, in experiment [3], the fluorescence ratio (interference) is 0.9 (inactive). The remaining activity in experiment [4] is 98.2% (inactive). For the same compound, the fold change is 0.485 (active) in experiment [5] (stronger effect = lower value) and 0.281 in experiment [5] (setting [8]). Besides, the results for the cell count in experiment [5] (setting [9]) and in experiment [5] (setting [10]) were 329 and 679, respectively. In experiment [6], the outcome was inactive. In addition, in experiment [7], the z-score was -1.29 (inactive).

For the compound `NNC(N)=O`, the period change in experiment [1] was -0.03 h (inactive). In addition, the inhibition in experiment [2] was -3% (inactive). Further, the fluorescence ratio (interference) in experiment [3] is 1 (inactive). For the same compound, the remaining activity in experiment [4] is 102% (inactive). Besides, the figures for the fold change in experiment [5] (stronger effect = lower value) and in experiment [5] (setting [8]) were 0.944 (inactive) and 0.77, respectively. Moreover, the values for the cell count in experiment [5] (setting [9]) and in experiment [5] (setting [10]) were 10400 and 11000, respectively. In addition, the outcome in experiment [6] was inactive. Besides, in experiment [7], the z-score is 0.4 (inactive).

On to `NC1CCc2cc(O)c(O)cc2C1` (stereo not given), for which the period change in experiment [1] was 0.115 h (inactive). The inhibition in experiment [2] was -1% (inactive). Also, in experiment [3], the fluorescence ratio (interference) was 1 (inactive). Moreover, the remaining activity in experiment [4] was 106% (inactive). Further, the fold change in experiment [5] (stronger effect = lower value) was 0.979 (inactive) and 0.806 (inactive); in experiment [5] (setting [8]) it was 1.51 and 1.21. Besides, the cell count was 9700 and 3720 in experiment [5] (setting [9]); 9900 and 4610 in experiment [5] (setting [10]). The result in experiment [6] was inactive. In addition, the z-score in experiment [7] is -0.895 (inactive).

As for `CC(C)NP(=O)(NC(C)C)OP(=O)(NC(C)C)NC(C)C`, in experiment [1], the period change was 0.055 h (inactive). Moreover, in experiment [2], the inhibition was -5% (inactive). In addition, the fluorescence ratio (interference) in experiment [3] is 1 (inactive). For the same compound, in experiment [4], the remaining activity was 90.6% (inactive). In addition, the fold change is 0.945 (inactive) in experiment [5] (stronger effect = lower value) and 1.32 in experiment [5] (setting [8]). In addition, the cell count in experiment [5] (setting [9]) was determined as 9680; in experiment [5] (setting [10]), 10200. Besides, the call in experiment [6] was inactive. The z-score in experiment [7] was 0.25 (inactive).

`Clc1ccc(N2CC3CCC(C2)N3)nn1`: in experiment [1], the period change is -0.11 h (inactive). The inhibition in experiment [2] was -5% (inactive). Further, the fluorescence ratio (interference) in experiment [3] was 1 (inactive). In addition, the remaining activity in experiment [4] was 90.4% (inactive). The fold change is 1 (inactive) in experiment [5] (stronger effect = lower value) and 1.13 in experiment [5] (setting [8]). The cell count in experiment [5] (setting [9]) and in experiment [5] (setting [10]) was 10400 each time. In addition, the compound was classed as inactive in experiment [6]. In addition, in experiment [7], the z-score was -0.28 (inactive).

For the compound `NC(=O)c1cc(N2CC2)c([N+](=O)[O-])cc1[N+](=O)[O-]`, the period change in experiment [1] is -0.165 h (inactive). In addition, the inhibition in experiment [2] was -2% (inactive). Besides, the fluorescence ratio (interference) in experiment [3] is 1 (inactive). Moreover, in experiment [4], the remaining activity is 112% (inactive). Also, the fold change in experiment [5] (stronger effect = lower value) is 1.03 (inactive); in experiment [5] (setting [8]), 1.9. In addition, the cell count in experiment [5] (setting [9]) came to 4350; in experiment [5] (setting [10]) it was 4220. The outcome in experiment [6] was inactive. In addition, the z-score in experiment [7] is 0.09 (inactive).
